D1 agonist: activates the human D1 dopamine receptor. P21728. HEK293 T-REx D1 cells, calcium flux, agonist mode. activation, % at 2 µM. actives 1% (n = 360,000). AID 504660
Target sequence (P21728 whole entry, looked up): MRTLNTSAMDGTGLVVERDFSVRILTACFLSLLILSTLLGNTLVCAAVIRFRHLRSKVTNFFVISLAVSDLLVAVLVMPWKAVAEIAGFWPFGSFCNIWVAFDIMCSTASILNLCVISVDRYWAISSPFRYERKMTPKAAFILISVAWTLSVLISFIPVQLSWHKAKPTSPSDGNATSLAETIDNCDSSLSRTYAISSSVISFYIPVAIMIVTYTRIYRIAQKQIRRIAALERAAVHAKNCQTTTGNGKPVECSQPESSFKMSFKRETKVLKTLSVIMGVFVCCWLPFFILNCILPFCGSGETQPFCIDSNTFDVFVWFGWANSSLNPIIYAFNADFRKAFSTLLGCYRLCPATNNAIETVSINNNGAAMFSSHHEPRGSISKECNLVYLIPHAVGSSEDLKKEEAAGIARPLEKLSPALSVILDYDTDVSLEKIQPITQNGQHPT
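Inducible HEK293 T-REx D1 cells, force-coupled to calcium signalling, were plated at 4000 cells/well with tetracycline and held overnight at 30 C. After no-wash calcium dye loading, compound-evoked calcium rise over 180 s flagged agonists.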
D1 potentiator: enhances dopamine response at the human D1 receptor; P21728; HEK293 TREx D1 cells, calcium flux, dopamine EC20 potentiation; potentiation, % at 10 µM; actives 0.036% (n = 360,000); in the data active = potentiation above about 30%
TRHR enhancer: allosterically enhances the human TRH receptor | P34981 | TRHR cells, fluo-8 calcium fluorescence, EC20 TRH enhancement | enhancement, % at 2 µM | actives 0.66% (n = 360,000); in the data active = enhancement above about 30%
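TRHR-expressing cells loaded with fluo-8 calcium dye were read kinetically (ex 480/em 530) during compound addition, then stimulated with an EC20 of TRH (10 nM final). Enhancement of the Gq-mediated intracellular calcium response was scored.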
D1 antag: human D1 dopamine receptor antagonism; P21728; HEK293 TREx D1 cells, calcium flux, dopamine EC80; hits give low values; activity change, negative = inhibition, % at 10 µM; actives 3.2% (n = 360,000); in the data active = activity change below about -30%
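HEK293 T-REx cells expressing inducible, force-coupled D1 receptor; no-wash Ca dye, 30–90 min RT. Cmpd → 180 s read at 1 Hz → EC80 DA → 180 s read.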
TRHR agonist: activates the human TRH receptor; activation, % at 2 µM; actives 0.18% (n = 360,000); P34981; TRHR cells, calcium flux fluo-8, FDSS agonist mode
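In this calcium-flux screen, cells bearing human TRHR are dye-loaded with fluo-8, baselined for 10 cycles, then exposed to library compounds; positive kinetic calcium responses during the agonist phase mark hits, with TRH as control.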
Each line names hits and unclear results; the compound was inactive in the other large screens; ! = not confirmed by another sample. An excerpt weighted towards active compounds, which were near 4.7% of everything screened. Cut-off read from the data, not from the text of the source, unless noted: active = activation above about 30%; inactive = the rest.

Cc1ccc(-n2ncc3c(Nc4cccc(C)c4)ncnc32)cc1	D1 antag -33
CCOC(=O)N1CCN(C(=O)c2ccc3c(c2)N(Cc2ccccc2)CCS3)CC1	D1 antag -34
CCOC(=O)C(NC(=O)Nc1ccc(F)cc1F)(Oc1ccccc1)C(F)(F)F (stereo not given)	TRHR enhancer 31.5
CC(=O)c1ccc(N2CCN(C(=O)Cc3ccccc3)CC2)c(F)c1	none
CSC(=NCc1ccco1)NC#N	D1 antag -33.9
CCC(=O)Nc1cccc(NC(=O)c2ccc(C)c([N+](=O)[O-])c2)c1	none
COc1ccc(NC(=O)Cn2c(=O)n(Cc3ccco3)c(=O)c3sc4ccccc4c32)cc1OC	none
C#Cc1ccc(CN2CCC(Oc3cc(C(=O)NC4CC4)ccc3OC)CC2)cc1	D1 antag -45
COc1cc(C2CC(=O)N(c3ccc(C)c(Cl)c3)C3=C2C(=O)OC3)cc(OC)c1OC (stereo not given)	none
Cc1cc(C)c(C)c(S(=O)(=O)N2CCN(C(=O)C3CSC4(C)CCC(=O)N34)CC2)c1C (stereo not given)	none
CC(C)(C)/C(Cn1cncn1)=N\OC(=O)Nc1ccc(Cl)cc1	D1 antag -55
O=C(O)C1CCC(Cn2c(SCc3cc(=O)n4cc(Br)ccc4n3)nc3ccsc3c2=O)CC1 (stereo not given)	none
O=S(=O)(NCCC1=CCCCC1)c1ccc(Br)cc1	D1 antag -30
O=C(Nc1ccc(N2CCOCC2)cc1)c1ccc(Cl)c(S(=O)(=O)N2CCCC2)c1	none
CCc1ccc(CNC(=O)c2ccc(OC)c(OC3CCN(C(C)C)CC3)c2)nc1	D1 antag -80
CC(=O)Oc1ccc(-c2cccc(C(=O)OCC(=O)N(C)c3ccccc3)c2)cc1	D1 antag -84
CCc1ccc(NC(=O)C/C(C)=N/NC(=O)COc2ccc(C)cc2Br)cc1	none
Cc1ccc(OC(C)C(=O)Nc2ccc(S(=O)(=O)N3CCOCC3)cc2)cc1 (stereo not given)	D1 agonist 39
Cc1cnc(C(=O)Nc2ccc(F)cc2)cn1	none
CCc1ccc(CNC(=O)CSc2cc(=O)n(CC)c3ccccc23)cc1	none
CCc1cc2c(=O)oc(-c3ccc(F)cc3)nc2s1	none
Cc1cccc(NC(=S)NC2CCSc3ccccc32)c1 (stereo not given)	D1 antag -33
CC1CCN(CCc2nc3cc(NC(=O)COc4ccc([N+](=O)[O-])cc4)ccc3n2C)CC1	none
CCN(CC)C(=O)c1sc(NC(=O)c2c(OC)cccc2OC)c(C#N)c1C	D1 antag -30
CN(C)/C=N/c1nc2nccc(-c3ccccn3)n2n1	TRHR enhancer 34
CC(C)C(=O)Nc1ccc(C(=O)Nc2ccc(S(=O)(=O)N3CCOCC3)cc2)cc1	none
CC(Cc1cccnc1)NC(=O)c1cc(COc2ccc(F)cc2Cl)on1 (stereo not given)	D1 antag -33.6
CN(C)c1cccc(C(=O)Nc2nc3ccc(S(=O)(=O)N4CCCC4)cc3s2)c1	none
CCc1ccc(-c2nc(CN3CCC(C(=O)N4CCN(c5ccccn5)CC4)CC3)c(C)o2)cc1	D1 agonist 168.3, D1 antag -54.7
Cc1ccc(C)c(Cn2nnc(C(=O)Nc3ccc4c(c3)OCCO4)c2N)c1	D1 agonist 50
Cc1cc2c(cc1S(=O)(=O)N(C)CC(=O)Nc1ccc(C#N)cc1)OCC(=O)N2	D1 antag -54.9
Cc1nn(S(=O)(=O)c2ccccc2)c(C)c1Sc1ccc([N+](=O)[O-])cc1	D1 antag -33.0
Cc1ccccc1C1C(C#N)=C2N=C(N)c3c(sc4c3CCCCC4)N2C2=C1C(=O)CCC2 (stereo not given)	D1 antag -42
COc1ccccc1N/C(N)=N/c1nc(CSc2nc3ccccc3s2)cc(=O)[nH]1	D1 antag -31
O=[N+]([O-])c1ccc(OC/C=C2\Oc3ccc([N+](=O)[O-])cc3C2N2CCOCC2)cc1 (stereo not given)	D1 antag -69
CN1/C(=C\C(=O)Nc2ccc(F)cc2)C(C)(C)c2ccccc21	none
COc1ccc(OC)c(CNC(=O)C(C)n2c(C)c3cnn(-c4ccccc4)c(=O)c3c2C)c1 (stereo not given)	none
COc1ccc(OC)c(C2CC(=O)Nc3c2c(=O)[nH]c2nc4ccccc4n32)c1 (stereo not given)	none
O=C(N/N=C/c1ccccc1)C1CCCN1C(=O)c1cc([N+](=O)[O-])cc([N+](=O)[O-])c1 (stereo not given)	none
Cc1c(C(=O)N2CCCCC2)c(S(=O)(=O)NCc2ccccc2Cl)c(C)n1C	none
CN(C)/C=N/c1nc2nccc(-c3cccnc3)n2n1	none
CC(C)Oc1ccc(S(=O)(=O)N2CCOCC2)cc1NC(=O)C1COc2ccccc2O1 (stereo not given)	D1 antag -44
Cc1c(C(=O)OC2CCCCC2)[nH]c2c1C(=O)CC(c1ccc(C(C)(C)C)cc1)C2 (stereo not given)	none
O=C(COC(=O)CC(c1ccccc1)c1ccccc1)NCc1ccc(Cl)cc1	D1 antag -34
O=C(CSCc1ccccc1Cl)N1CCN(c2ccc(F)cc2)CC1	none
Cc1ccc(S(=O)(=O)CCC(=O)NC2CCCCC2)cc1	none
CC(C)(CNC(=O)Cc1ccc(Br)cc1)N1CCOCC1	D1 antag -37
O=C(c1c(F)c(F)c(F)c(F)c1F)N1CCN(c2cccc(C(F)(F)F)c2)CC1	TRHR enhancer 31
O=C(CCC(=O)Nc1ccc(F)cc1)N/N=C/c1cccs1	none
Cc1cc(C(=O)CSc2nnc(N)s2)c(C)n1Cc1cccs1	D1 antag -39
CC1Nc2ccccc2C(=O)N1NS(C)(=O)=O (stereo not given)	TRHR enhancer 33.4
Cc1nccn1CCOc1ccccc1Cl	D1 antag -34
O=C(Cn1cc(S(=O)(=O)c2ccccc2)c(=O)c2cc(Cl)ccc21)Nc1ccc2c(c1)OCO2	none
Cc1cccc(CC(=O)c2c[nH]c3ccccc23)c1	TRHR enhancer 31
CO/N=C(\Cn1ncc(N2CCCC2)c(Cl)c1=O)c1ccc(Cl)cc1	D1 antag -46.1
COc1ccc(C(=O)NNC(=O)c2ccc3ccccc3n2)cc1	none
COc1cccc(CNC(=O)c2ccc(Cl)c(NC3=NC4CS(=O)(=O)CC4S3)c2)c1 (stereo not given)	D1 antag -90
CSCCC(NC(=O)c1ccccc1)C(=O)N1CCN(C(C)=O)CC1 (stereo not given)	none (no result: D1 potentiator)
CCc1ccccc1NC(=O)CNC(=O)c1cccc(S(=O)(=O)N2CCN(Cc3ccccc3)CC2)c1	none
COc1cccc(/C=N/NC(=O)CC(=O)NCCc2ccccc2)c1OC	TRHR enhancer 33.1
Cn1cc(-c2cc3n(n2)CCC(=O)N3CCCC(=O)NCc2ccc(Cl)cc2)c2ccccc21	none
CC(=O)N1CCCC1c1nc2ccccc2n1Cc1cccc(Cl)c1 (stereo not given)	D1 antag -33
S=C(Nc1ccccc1Cl)N1CCN(c2ccccn2)CC1	D1 antag -32
O=C(NCCn1ccc2ccccc21)c1cccc([N+](=O)[O-])c1	D1 antag -37.3
CCOc1ccc(NC(=O)c2ccncc2)cc1	none
CCCS(=O)(=O)N1CCCC(C(=O)NCCc2ccc(Cl)cc2)C1 (stereo not given)	D1 antag -31
COc1ccc(-n2ccnc(NCc3cccs3)c2=O)cc1	D1 antag -34
Cc1cc(NC(=O)C2CCCCC2C(=O)O)ccc1NC(=O)c1ccccc1 (stereo not given)	none
